In PubChem BioAssay AID488895 (Broad Institute, 2010):
Several values for one entry are separate records, joined by “and”; a condition that tells them apart may be missing. Identical values can stand only once. Screen size: about 340,000 compounds; about 120 (0.035%) were called active. For the sample, actives were picked, then their nearest neighbours and some compounds at random. Unmarked numbers belong to inactive results.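 How the source made its calls: active means mean replicate inhibition at least 50% and at least half of replicates individually reaching 50%; inconclusive means only one of the two criteria met; inactive means neither criterion met.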

Test: E. coli Tat export inhibitors, primary screen, MC4100, TorA-mCherry reporter, fluorescence, single point (AID 488895);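 further: exported cargo escapes ClpAP degradation while cytoplasmic cargo is degraded and loses fluorescence; 0% = median of neutral control wells and 100% = median of NaSCN control wells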
Conditions: at 10 µM, active compounds read high

Structure (SMILES)	inhibition
CC(NC(=O)COc1cccnc1[N+](=O)[O-])c1ccc(Cl)cc1Cl (centres undefined)	-4.49%
C=CCCC(=O)N1C[C@H]2CON(C)[C@H]2C[C@H]1c1cccc(Nc2ccccc2)c1	1.87%
Cn1ccc(=Nc2ccc(NC(=O)c3ccc(N=c4ccn(C)c5ccc([N+](=O)[O-])cc45)cc3)cc2)cc1	112% (active)
COC(=O)C1CCN(CC(N)=O)CC1	-3.53%
COc1ccc(C(=O)O)cc1S(=O)(=O)NC1CCN(Cc2ccccc2)CC1	-6.45%
O=C(c1cc2ccccc2s1)N1CCN(c2ccccn2)CC1	-5.47%
COc1ccc(CNC(=O)C(NS(=O)(=O)c2cccc3nsnc23)C(C)C)cc1 (centres undefined)	-12.3%
COc1ccccc1NC(=O)COC(=O)Cc1ccc(S(=O)(=O)N2CCCCC2)s1	-5.48%
Cc1ccc(NC(=S)N(CCN(C)C)Cc2cccs2)cc1C	-0.631%
CCc1nnc(NS(=O)(=O)c2ccc(NC(=S)NC(=O)/C=C/c3cccs3)cc2)s1	3.92%
CC(=O)NC(C(=O)NCC(N)=O)C(C)C (centres undefined)	-5.64%
CC(N)C12CC3CC(CC(O)(C3)C1)C2 (centres undefined)	-2.5%
Cc1ccc(C(=O)NC2CCCC(C)C2C)cc1S(=O)(=O)N1CCCCC1 (centres undefined)	-3.8%
COC(=O)c1cc2n(n1)CCCNC2=O	-2.39%
CC[C@]12c3[nH]c4cc(CCC(=O)N(C)C)ccc4c3CCN1C(=O)[C@@H](CC(=O)NCCCN(C)C)C[C@@H]2C(=O)N1CCN(C(=O)c2ccco2)CC1	-1.81%
Cc1ccc(SCC(=O)c2cc(C)c(OC(=S)N(C)C)c(C)c2)cc1	5.72%
O=C(NCc1ccccc1)c1onc(CSc2ccncc2)c1C(=O)NCc1ccccc1	4.39%
COc1ccc(C2NCCCC2c2ccccc2)cc1 (centres undefined)	0.669%
CN1CCN(S(=O)(=O)c2ccc(N3CCN(c4ccccc4O)CC3)c([N+](=O)[O-])c2)CC1	-4.89%
Cn1c(SCC(=O)NC2CCCCC2)nnc1-c1cc2ccccc2o1	1.56%
C=CCN(CC=C)CCOc1ccccc1[N+](=O)[O-]	-4.39%
O=C(NCC(=O)N(Cc1cccs1)C(C(=O)NC1CCCCC1)c1ccco1)c1cccs1 (centres undefined)	7.02%
CCN(C(=O)c1cc([N+](=O)[O-])ccc1NCc1cccnc1)c1ccccc1	-1.18%

Structure (SMILES)	inhibition
Cc1cccc(NS(=O)(=O)c2cc(Cl)ccc2Cl)n1	1.57%
COCCCNC(=O)C1CC(=O)N(CCc2ccccc2)C1 (centres undefined)	4.61%
O=C(O)CCCn1cc(NC(=O)COc2cccc(Cl)c2)cn1	-4.8%
CN1CC(=O)N=C1N	-7.3% and -13.2%
COc1cccc(C(C(=O)NC2CCCC2)N(C(=O)c2ccco2)c2cccc(C(C)=O)c2)c1OC (centres undefined)	7.67%
C[n+]1ccccc1C1CCCC/C1=N\Nc1ccc([N+](=O)[O-])cc1[N+](=O)[O-] (centres undefined)	-6.35%
Cc1nc(C(=O)N2CCCC(C(=O)c3ccc(Cl)cc3)C2)cs1 (centres undefined)	0.604%
O=C(NCc1ccc(Cl)cc1)c1cc2c(nc3sccn32)s1	-1.5%
COc1cc(OC)cc(C(=O)NC2CCN(C(=O)N3c4ccccc4Sc4ccccc43)CC2)c1	9.12%
CC1(C)O[C@@H]2[C@H](O1)[C@@H](COS(=O)(=O)O)O[C@H]2n1ccc(=O)[nH]c1=O	-1.01%
O=C(NC(=S)NC1CCSC1=O)c1ccccc1F (centres undefined)	-9.37%
COc1cc(C2CC(=O)Oc3cc(OC)c(OC)c(OC)c32)cc(OC)c1OC (centres undefined)	0.529%
COCC(=O)N1CCc2ccc(NC(=O)c3ccccc3Cl)cc2C1	-8.59%
CCn1ccnc1CN(C)C(=O)c1ccc2nc(Cc3ccc(OC)cc3)oc2c1	-0.56%
O=S1(=O)CCO[C@H]2Cc3ccccc3[C@H]2N1Cc1ccccc1	-48.1%
O=C(COc1coc(CN2CCN(c3ccccc3)CC2)cc1=O)N1CCc2ccccc21	-5.1%
Cc1noc(C)c1CSCC(=O)Nc1ccc(Br)cc1Cl	-0.881%
NS(=O)(=O)c1cc(C(=O)OCC(=O)NNC(=O)c2ccccc2)ccc1Cl	-3.95%
Cc1cc(S(=O)(=O)NCc2ccccn2)c(Cl)cc1Cl	-16.8%
CSc1ccc(/C=C/C(=O)NC23CC4CC(CC(C4)C2)C3)cc1	1.4%
CCc1ccccc1N1C(=O)C2C3CC(=O)C(c4ccccc43)C2C1=O (centres undefined)	-1.63%
Cn1c(=O)c(C(=O)Nc2ncccn2)c(O)c2ccccc21	-0.24%
O=C(O)CCc1nc2cc(Cl)ccc2n(Cc2ccccc2)c1=O	3.23%

Structure (SMILES)	inhibition
COc1cc(C(=O)N2CCN(C/C=C/c3ccccc3)CC2)cc(OC)c1C	6.19%
O=C1C=C(c2cccc(Br)c2)C[C@@H](c2ccc(F)cc2)C1	18.1%
O=C(NC(C(=O)NCCN1CCOCC1)C12CC3CC(CC(C3)C1)C2)C1CCCCC1 (centres undefined)	6.49%
Cn1cc(CN2CCCCC2c2ccccn2)c(-c2ccc3c(c2)OCCO3)n1 (centres undefined)	3%
COC(=O)c1c(C(=O)OC)c(-c2cccc(C)c2)n2c1CS(=O)C2 (centres undefined)	4.25%
COCCN1C(=O)C(=O)/C(=C(/O)c2ccc(S(=O)(=O)N3CCCCC3)cc2)C1c1ccc(OC)c(OC)c1 (centres undefined)	-4.83%
CC(C#N)OC(=O)c1cccnc1SCC(=O)Nc1ccc2c(c1)OCO2 (centres undefined)	-6.97%
CCSc1sc(CC)cc1C=O	-5.06%
COc1ccc2c3c1O[C@H]1C[C@@H](O)C=C[C@@]31CCN(C)C2	-6.89%
Cc1c(C)c2cc3c4c(oc3c(C)c2oc1=O)CCCC4	-3.36%
Cc1nc2ccc(C(=O)N3CCSCC3)cc2s1	-5.07%
CCN(CCn1cccn1)Cc1nc(-c2ccc(C(=O)OC)cc2)no1	0.0185%
O=C(NCCCN1CCN(c2ccc(F)cc2)CC1)Nc1ccc([N+](=O)[O-])cc1	10.8%
COCCNc1nnc(SCC(=O)NNC(=O)c2ccco2)s1	3.66%
O=C(CCc1[nH]c2ccccc2c1Sc1ccccc1)N(CCO)CCO	-4.7%
COc1ccc(C(=O)N/N=C(\C)CC(=O)Nc2ccc(Cl)cn2)cc1	-26.7%
CCCn1c(C)cc(/C=C(\C#N)C(=O)OCC(=O)N(C)c2c(N)n(Cc3ccccc3)c(=O)[nH]c2=O)c1C	11%
CCCCCCCCCCCCC(NC(C)=O)(C(=O)OCC)C(=O)OCC	7.11%
CC(=O)N1CCN(CC(c2ccccc2)c2ccccc2)CC1	-7.44%
CN(CC1CCCO1)S(=O)(=O)c1ccc(C(=O)Nc2ccc([N+](=O)[O-])cc2)cc1 (centres undefined)	-6.82%
COc1ccc(C(=O)NCc2ccccc2C)cc1S(=O)(=O)NC1CCCC1	-5.16%
COc1ccccc1NC(=S)N1CCN(c2ccc(F)cc2)CC1	1.21%
O=C(Nc1cccc(F)c1)NC1CCCCCCC1	3.94%

Structure (SMILES)	inhibition
COc1cccc(CCNC(=O)COc2cccc3c2OC(C)(C)C3)c1	-3.07%
CC1(C)C(=O)C2(CCCCC2)C(=O)OC1c1cccs1 (centres undefined)	3.17%
CN(C(=O)CN(CCO)CC(=O)N(C)C(C)(C)Cc1ccccc1)C(C)(C)Cc1ccccc1	19.2%
COc1ccccc1N(CCOc1ccccc1)S(=O)(=O)c1ccccc1	10%
O=[N+]([O-])c1ncc(Br)cc1Nc1ccccc1	-4.47%
CC(C)(C)c1ccc(/C=C/C(=O)NC2CCS(=O)(=O)C2)cc1 (centres undefined)	0.013%
COC(=O)/C=C(\Oc1ccccc1)C1(O)CCCCC1	-5.03%
Cc1noc(C)c1COc1cccc(C(=O)Nc2cccnc2)c1	11.3%
COc1cc(C2OC(c3cc(OC)c(OC)c(OC)c3)C(C)C2C)cc(OC)c1OC (centres undefined)	-3.59%
CCc1ccc(NC(=O)c2ccc(Cn3cc([N+](=O)[O-])cn3)cc2)cc1	1.09%
COc1ccc(N2CC(C(=O)NCCN3C(=O)S/C(=C\c4cccnc4)C3=O)CC2=O)c(OC)c1 (centres undefined)	-1.64%
Cc1ccc(/C=N/NC(=O)COc2ccccc2-c2ccccc2)cc1	0.565%
CC1(C)CC(=O)C(N=Nc2c(F)cccc2F)=C(O)C1	-8.43%
O=C(c1cn(-c2ccccc2)nc1-c1cccnc1)N1CCN(S(=O)(=O)c2ccccc2F)CC1	7.82%
Cc1cc(C(F)F)n2nc(C(=O)Nc3ccc(S(=O)(=O)NC45CC6CC(CC(C6)C4)C5)cc3)nc2n1	10.1%
COc1ccc(N(CC(=O)NCc2ccc(F)cc2)C(=O)CCC(=O)Nc2nccs2)cc1	2.29%
CN(C)[C@@H]1C(=O)C(C(N)=O)=C(O)[C@@]2(O)C(=O)C3=C(O)c4c(O)ccc(Cl)c4[C@@H](O)[C@H]3C[C@@H]12	151% (active)
O=C(O)c1ccccc1OCc1ccccc1Cl	-2.88%
CCC(C)(C(=O)NC1CCCCC1)N(C)C(=O)c1ccc2c(c1)OCO2 (centres undefined)	4.87%
CCOc1ccc(CCNC(=O)C2CCN(c3ccc(N4CCOCC4)nn3)CC2)cc1OCC	-3.82%
